This is an account of results in PubChem BioAssay (EPA / NIEHS).

In assay [1] the target is Nuclear respiratory factor 1 (Homo sapiens) (UniProt Q16656). The experiment in a line: ATG_NRF1_CIS: Attagene CIS-FACTORIAL HepG2 Assay for human Nuclear Respiratory Factor 1 (NRF1) Orphan Gene (AID 2282987). The note with it: HepG2 NRF1 cis-element reporter, Attagene multiplex; actives raise or lower the signal. Put shortly:
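Using DMSO as baseline, gain- or loss-of-signal was fitted for reporter mRNA levels in HepG2 cells transiently transfected with cis-regulated reporter units. Samples were taken 24 h after dosing and read by RT-PCR with capillary electrophoresis.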

In assay [2] the target is Myc proto-oncogene protein (Homo sapiens) (UniProt P01106). The experiment in a line: ATG_Myc_CIS: Attagene CIS-FACTORIAL HepG2 Assay for human Myelocytomatosis (Myc) Proto-Oncogene Transcription Factor (AID 2282990). Conditions: HepG2, Attagene cis-reporter transcription factor activity; actives raise or lower the signal. Put shortly:
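After 24 h chemical treatment of HepG2 cells carrying multiplexed cis-regulated reporter constructs, reporter transcripts quantified by RT-PCR and capillary electrophoresis of fluorescent fragments. Gain or loss fitted against DMSO baseline.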

The nature of assay [3]: ATG_NF_kB_CIS: Attagene CIS-FACTORIAL HepG2 Assay for human Nuclear Factor Kappa B (NF-kB) (AID 2282991). Conditions: HepG2 Attagene cis-factorial NF-kB reporter mRNA; actives raise or lower the signal. Put shortly: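 Endpoint from a 52-component multiplexed HepG2 reporter panel: cis-regulated transcription units transiently transfected, 24 h dosing, reporter mRNA quantified by RT-PCR and capillary electrophoresis, scored as increase or decrease against DMSO.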

A short description of assay [4]: ATG_NRF2_ARE_CIS: Attagene CIS-FACTORIAL HepG2 Assay for human Nuclear Factor Erythroid 2 Related Factor 2 (NFR2) response to Antioxidant Response Elements (ARE) (AID 2282992).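 On AC50: reporter mRNA level measured by RT-PCR and capillary electrophoresis fluorescence.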 The note with it: HepG2 Attagene ARE/NRF2 reporter, transcription factor activity; actives raise or lower the signal. Put shortly: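 HepG2 cells transiently transfected with multiplexed cis-regulated reporter transcription units measure endogenous transcription factor activity. Reporter mRNA at 24 h is quantified by RT-PCR, fluorescent labelling and capillary electrophoresis, with bidirectional fitting relative to DMSO.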

Assay [5] in a line: ATG_Oct_MLP_CIS: Attagene CIS-FACTORIAL HepG2 Assay for human Octamer-Binding Transcription Factor (Oct) (AID 2282993). The note with it: HepG2 Attagene cis-factorial Oct reporter, mRNA; actives raise or lower the signal. Put shortly: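 Transfected HepG2 cells, 24 h treatment. Reporter mRNA quantified by RT-PCR–capillary electrophoresis; bidirectional fitting against DMSO.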

In assay [6] the target is Cellular tumor antigen p53 (Homo sapiens) (UniProt P04637). Briefly: ATG_p53_CIS: Attagene CIS-FACTORIAL HepG2 Assay for human p53 Transcription Factor (AID 2282994). Conditions: HepG2 p53 cis-element reporter, Attagene mRNA; actives raise or lower the signal. Put shortly:
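HepG2 cells transiently transfected with multiplexed cis-regulated reporter transcription units read endogenous TF activity. After 24 h compound exposure, reporter mRNA was quantified by RT-PCR, fluorescent labelling, HpaI digestion and capillary electrophoresis; bidirectional fits versus DMSO baseline.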

Assay [7] can be described thus: ATG_NFI_CIS: Attagene CIS-FACTORIAL HepG2 Assay for human Nuclear Factor I (NFI) (AID 2282989). Conditions: HepG2 cis-regulatory reporter, NFI response element transcription; actives raise or lower the signal. Put shortly:
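Reporter transcription driven by endogenous transcription factors in HepG2 cells; 24 h treatment. Quantitation by labelled RT-PCR fragments on capillary electrophoresis, gain- or loss-of-signal relative to DMSO.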

A short description of assay [8]: BSK_3C_uPAR: BioMAP Diversity Plus: 3C Assay for Urokinase-type plasminogen activator receptor (uPAR) Biomarker Activity (AID 2282998). The note with it: BioMAP 3C HUVEC, uPAR biomarker ELISA; actives raise or lower the signal. Put shortly:
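Readout: ELISA for surface uPAR. System: human umbilical vein endothelial primary cells, 24 h after chemical exposure. Analysis: bidirectional fit, DMSO baseline.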

Assay [9] can be described thus: BSK_3C_VCAM1: BioMAP Diversity Plus: 3C Assay for Vascular cell adhesion molecule 1 (VCAM1) Biomarker Activity (AID 2282999). The note with it: BioMAP 3C HUVEC, VCAM1 ELISA, cytokine-stimulated; actives raise or lower the signal. Put shortly:
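Endothelial cells from human umbilical vein are treated with test chemical. At 24 h, VCAM-1 is measured by ELISA, and responses in either direction are fitted relative to DMSO.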
(ELISA stands for enzyme-linked immunosorbent assay.)

A short description of assay [10]: BSK_3C_TissueFactor: BioMAP Diversity Plus: 3C Assay for Tissue Factor Biomarker Activity (AID 2282997). The note with it: BioMAP 3C HUVEC, tissue factor biomarker readout; actives raise or lower the signal. Put shortly: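 Human vascular primary cells (umbilical vein endothelium) received test chemical; Tissue Factor was determined by ELISA at 24 h, and both gain and loss of signal versus DMSO were fitted.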

Activity calls are given as the source filed them. How the source made its calls: active means hit-call score of the fitted dose curve at least 0.9, where 1 is the maximum; inactive means score below 0.9.

Chain of Myc proto-oncogene protein (Homo sapiens) (P01106 whole entry, looked up, the tested form may be a part): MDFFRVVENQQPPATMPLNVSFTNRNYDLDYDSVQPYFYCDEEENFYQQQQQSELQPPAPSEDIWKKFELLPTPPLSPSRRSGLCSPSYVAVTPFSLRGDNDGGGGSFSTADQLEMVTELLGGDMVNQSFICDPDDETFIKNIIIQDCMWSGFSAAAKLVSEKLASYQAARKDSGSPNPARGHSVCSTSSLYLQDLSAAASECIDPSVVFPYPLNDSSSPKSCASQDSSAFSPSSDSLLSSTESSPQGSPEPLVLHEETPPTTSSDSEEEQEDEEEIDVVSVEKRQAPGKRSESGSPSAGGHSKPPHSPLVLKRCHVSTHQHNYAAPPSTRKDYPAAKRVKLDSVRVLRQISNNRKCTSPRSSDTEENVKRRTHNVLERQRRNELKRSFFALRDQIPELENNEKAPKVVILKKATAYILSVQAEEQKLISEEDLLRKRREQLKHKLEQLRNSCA
Chain of Cellular tumor antigen p53 (Homo sapiens) (P04637 whole entry, looked up): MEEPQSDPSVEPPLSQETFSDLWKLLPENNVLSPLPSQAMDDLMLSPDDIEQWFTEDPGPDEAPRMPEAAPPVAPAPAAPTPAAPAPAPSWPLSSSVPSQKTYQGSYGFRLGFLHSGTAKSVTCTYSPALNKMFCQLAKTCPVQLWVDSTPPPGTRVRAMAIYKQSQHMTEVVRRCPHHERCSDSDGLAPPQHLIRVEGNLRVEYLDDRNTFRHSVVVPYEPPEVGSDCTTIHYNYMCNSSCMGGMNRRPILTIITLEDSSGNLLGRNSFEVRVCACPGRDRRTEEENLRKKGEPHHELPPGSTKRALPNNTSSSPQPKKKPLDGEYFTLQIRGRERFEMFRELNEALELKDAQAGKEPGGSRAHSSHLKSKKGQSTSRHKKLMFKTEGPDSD
Chain of Nuclear respiratory factor 1 (Homo sapiens) (Q16656 whole entry, looked up): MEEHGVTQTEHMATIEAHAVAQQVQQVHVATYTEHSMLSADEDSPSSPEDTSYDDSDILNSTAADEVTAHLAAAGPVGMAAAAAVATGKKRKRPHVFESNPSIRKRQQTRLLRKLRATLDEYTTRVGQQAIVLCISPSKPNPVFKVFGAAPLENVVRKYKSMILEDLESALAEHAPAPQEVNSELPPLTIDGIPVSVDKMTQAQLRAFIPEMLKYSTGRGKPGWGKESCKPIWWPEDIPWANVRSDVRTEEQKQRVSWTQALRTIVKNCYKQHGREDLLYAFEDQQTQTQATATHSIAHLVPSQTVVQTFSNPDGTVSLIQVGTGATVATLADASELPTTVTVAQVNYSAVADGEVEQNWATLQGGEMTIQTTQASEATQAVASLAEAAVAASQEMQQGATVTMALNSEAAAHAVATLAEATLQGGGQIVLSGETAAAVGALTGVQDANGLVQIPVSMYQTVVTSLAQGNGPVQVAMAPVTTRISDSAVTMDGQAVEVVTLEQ

As to `O=S1(=O)CC=CC1`, the compound was called inactive in [1], in assay [2], in assay [3], in assay [4], in [5] and in assay [6].
As for `CCCCOCC(C)OCC(C)O` (stereo unspecified), the call in [1], in assay [2], in assay [3], in [4] and in [5] was inactive.
What is called AC50 is the concentration at which the activity in the assay is half-maximal. In the case of `COc1ccc(N)c(C)c1`, the result in [1], in assay [2], in assay [3] and in assay [5] was inactive. For the same compound, in [4], the AC50 was 46.3 µM (active).
For the compound `CC/C=C\CCOC(=O)C(C)C`, the outcome in [1], in assay [2], in assay [3], in [4], in assay [5] and in assay [6] was inactive.
As to `CC1(C)[C@H](C=C(Cl)Cl)[C@H]1C(=O)OCc1cccc(Oc2ccccc2)c1`, the compound was called inactive in assay [1], in [7], in [2], in assay [4], in assay [5] and in assay [6]. The outcome in [8] and in [9] was inactive.
`CCCCCCCCCC(=O)OCC`: the compound was called inactive in assay [1], in assay [7], in [2], in [4], in assay [5] and in assay [6]. The figures for the AC50 in [8] and in assay [9] were 29.1 µM (active) and 32.5 µM (active), respectively.
Regarding `CC(=O)c1ccc2ccccc2c1`, the compound was called inactive in assay [1], in [7], in assay [2], in assay [4] and in [6].
On to `O=c1cc(-c2ccc(O)cc2)oc2cc(O)cc(O)c12`, for which the compound was classed as inactive in [1], in assay [7], in assay [2] and in assay [6]. Further, the AC50 in [5] was 26.5 µM (active).
With `CCOC(=O)COC(=O)c1ccccc1C(=O)OCC`, the result in assay [1], in assay [7], in [2], in assay [5] and in [6] was inactive.
Consider `CC(C)C(=O)OCC=Cc1ccccc1`, for which the compound was called inactive in assay [1], in [2], in assay [3], in [5] and in assay [6]. Further, the AC50 in [4] is 59.3 µM (active).
For the compound `CC1=CCC(=C(C)C)CC1`, the call in assay [1], in assay [7], in [2] and in [6] was inactive. The AC50 in assay [4] was 32 µM (active).
Take `COC(=O)c1cccc(C(=O)OC)c1`: the call in assay [1], in assay [7], in [2], in assay [5] and in [6] was inactive.
Consider `CCCCCCC(C)O` (stereo unspecified), for which the compound was called inactive in assay [1], in [7], in assay [2], in assay [4] and in assay [6].
Take `C=CC(=O)OCC(CO)(COC(=O)C=C)COC(=O)C=C`: the call in assay [1], in assay [7], in [2], in assay [4] and in [5] was inactive. In addition, the AC50 is 0.443 µM (active) in assay [8] and 0.0478 µM (active) in [9].
Turning to `Nc1cc([N+](=O)[O-])ccc1C(=O)O`, the compound was called inactive in assay [1], in assay [7], in assay [2], in assay [5] and in assay [6].
With `O=Cc1ccccc1O`, the result in assay [1], in assay [2], in [3], in assay [4], in [5] and in assay [6] was inactive.
As to `CCCCCCCC1CCCC1=O` (stereo unspecified), the outcome in assay [1], in assay [7], in assay [2], in [4], in [5] and in assay [6] was inactive. Further, the AC50 is 34.5 µM (active) in [8] and 35.8 µM (active) in [9].
Turning to `CC(C)(CO)CO`, the compound was called inactive in [1], in assay [7], in [2], in assay [4], in assay [5] and in assay [6]. Also, the result in [8] and in assay [9] was inactive.
Take `CNC(=C[N+](=O)[O-])NCCSCc1ccc(CN(C)C)o1`: the result in [1], in [2], in [3], in [4], in [5] and in assay [6] was inactive.
Turning to `C[N+](C)(C)CCO`, the compound was classed as inactive in assay [1], in assay [7], in [2] and in assay [5].
Take `CCCCCCCC(=O)N(C)C`: the result in assay [1], in [7], in [2], in assay [4], in assay [5] and in assay [6] was inactive.
Regarding `CC(=O)C1=C(C)[C@@H]2C[C@@]3(C1)[C@H](C)CC[C@H]3C2(C)C`, the compound was called inactive in assay [1] and in assay [2]. Also, the AC50 in assay [7] is 137 µM (active); in assay [4] it was 70.1 µM (active); in assay [6], 100 µM (active).
In the case of `O=C1CCC(=O)N1`, the compound was classed as inactive in assay [1], in [2], in assay [3], in assay [4], in [5] and in [6].
With `C[C@]12CC[C@@H]3c4ccc(O)cc4CC[C@H]3[C@@H]1CC[C@@H]2O`, in assay [10], the AC50 was 20 µM (active).
